# Measurements: PubChem BioAssay AID1508600 (Functional Genomics Laboratory (NCATS/FGL), 2020)
# Out of some 53,000 sequences screened, about 3,700 (7%) were called active. Only a selection was taken, and actives are over-represented in it overall. A number with no mark means an inactive call.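 The calls were made as follows: active = gene knockdowns whose robust z-score for IL-1 alpha signal is at least 2 or at most -2, so actives lie on both sides; inactive = the rest.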
# Experiment: Components of the Cytosolic LPS Sensing Pathway: Gene Identification via Genome-wide siRNA Screen;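 also: robust z of the log signal after scaling to non-targeting control siRNA wells of the plate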
# Details: RAW264.7 macrophages, IL-1a HTRF, actives lie on both sides, screened at 100 nM (by protocol), cells primed 5 h with Pam3CSK4 first
# Outline: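 Using IL-1a HTRF as read-out, the screen measured release from RAW264.7 cells after 48h siRNA knockdown (100 nM), 5 h Pam3CSK4 priming and 24 h cytosolic LipidA. Values were expressed relative to negative-control wells as robust z-scores.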
row,Sequence,z-score
1,GGAAGGUGGCUAUUUUAAUTT against Acsl3,-0.207
2,GGUUUCUUAGAUUAGCUAGTT against Map3k12,0.445
3,GCUUAGAGCUUCAUAUAGCTT against Tlr12,-0.367
4,GGCAACUAUAAGUACAUAGTT against Gsta3,3.87 (active)
5,GGAAGCUGUGGAGAAACUATT against Acox2,2.22 (active)
6,GGCCAAGUCUGGAAUCACUTT against Angel2,-2.42 (active)
7,GGAGUCGAAUCUUCUCUAATT against Taco1,-1.07
8,GGAUUUUGUUCUUACAGUUTT against Nfia,2.8 (active)
9,GGGUAGUCACUCAAUAAAUTT against Pear1,-0.54
10,CCAACCUAUAAGUUAAUGATT against Mrps22,-0.735
11,CCAUCUUGGGUUCUGGUCATT against Zc3h4,-0.204
12,GGCACACAAACAAUUGGUATT against Rrp36,-0.318
13,GGACAAGGCCCUCAUGAUUTT against Nek8,-0.468
14,GGGUUAUGGAUUUGAAGUGTT against Tmem131l,1.3
15,GGAAAGAUUUAUUUUGACGTT against Vnn3,0.286
16,GGAAAUAAUGACCAAGUACTT against Grk5,-1.32
17,GGCAAUAAAUAUCCAGAAATT against Crygn,1.02
18,CGGCCUGACAUCAACCUUGTT against Fam193b,-0.915
19,GGAGAUAAAUGUGUAGACCTT against Matn3,0.915
20,GGUGUCUUUACGUCUCCCATT against Neto1,-2.56 (active)
21,GUCAUCUUGUUCCAUCUGATT against Olfr1269,-1.12
22,CCAACAAUUCUGCCAAGACTT against Arrb2,-2.57 (active)

row,Sequence,z-score
1,GGUAUGGAUGCUUGAGAAATT against Ccdc77,-1.15
2,GACCUUGGUUAUUCUACAGTT against Olfr1087,-1.14
3,GCUGUUCUGCAAAACUGGATT against Rbpms,-1.36
4,GCUCUGUCUUCAGGUCAUUTT against Olfr1040,-0.0484
5,GGAAAAGAAGACAUUUCUCTT against Osbpl8,-0.565
6,GGUGAAAUGAGAAUACUUGTT against Erap1,1.07
7,GCCAGGGACUUGCUAUUGATT against Txlna,-0.24
8,GCUCUGCCUUCAGAUGACGTT against Olfr173,-0.26
9,GGAAACUUUCUAAAUGCUGTT against Pja1,-0.0964
10,GCUGAAUAGCCUCUAUCUATT against Rasgrp4,0.261
11,CCACAUACUCUAAUGAAGUTT against Casp1,0.176
12,GGUUUUAAAGCAUCUUCGUTT against Pard6g,-0.284
13,GGCUGAGCUGAUCUUCUUATT against Wnt8a,-0.037
14,GGUAACACAGAAGAAAUCUTT against Higd1a,-0.0444
15,GGCCCAAGGAAUAAUCAAGTT against Satb2,2.48 (active)
16,CCUUAUUUUACGGAACUGCTT against Olfr1018,2.11 (active)
17,GGAACUUGAAAUCGUAAUUTT against Magohb,-0.121
18,CCAUAUACCCUCGAUGCCATT against Abhd16b,-2.76 (active)
19,GGACCGUCAGUGUCAUGGATT against Zfp397,-2.55 (active)
20,GCUAGAGUAGCUUUGGGCATT against Glra3,1.37
21,GCACGGAAGACUUACGAACTT against Cstf3,0.439
22,GGCUAAGACCAAAACUUUATT against Cyp4f13,0.772

row,Sequence,z-score
1,GGAGUCAACACACAUCAAGTT against Zfp13,1
2,GGUGCUGGUUUUUAAGAAATT against Hsbp1,1.84
3,CCAGUGACAUUCAAUACCUTT against Lrif1,-1.52
4,GCAUGUGACUCCAUAUAAATT against Cldn15,-0.117
5,CGGAACCUUAUUUAAAACUTT against Sirt5,0.732
6,GAACUCUUCCAGUGGAAGUTT against Dctpp1,-1.5
7,GGUUUUUGAUAAUUGCCAUTT against Gcsh,-1.98
8,GGUGCAGUUCAGCAACAAGTT against Mat2b,-1.65
9,GGUAUUUAUCUGAAUCUGATT against Dennd2c,0.668
10,GGAUUCACAUUUCUAAAGCTT against Adcy8,1.31
11,GGAGGAACAUAUCAAGGAATT against Tmem143,2.27 (active)
12,CGUAGCUAUUCUGGUUGUCTT against H2-Q6,-0.616
13,GCGAUGGUAUGUUGAAGGATT against 4930432E11Rik,0.639
14,CGCAGGACGAUUAUGACGUTT against Pcdhb12,0.753
15,CCGUUUUUGUGGUUCAGUGTT against Plxdc1,0.0355
16,GGCCAUGGUUUCAAAAACATT against Rspo2,-1.33
17,GGGAAUAGCAAAUAAAGCATT against Lztr1,-0.674
18,GGUAGUGGAGCUGAAUGUUTT against Kctd8,0.113
19,GGUGGUCAGGAAAUGAGUCTT against Lrch4,2.09 (active)
20,GGACAGGUACUUUUCCCUGTT against Gnpda2,-1.19
21,GGUGAACGAACAUUGGUAUTT against Sorbs3,-0.614
22,CGUUUUCAGAGAUGUGCGCTT against Cmtm5,-1

row,Sequence,z-score
1,GGAUUAUGAUUUGCCUGAUTT against 4932414N04Rik,1.05
2,CCACGGAGACAACUUAGUATT against Scfd2,0.568
3,GGCGAGCAUCGCUAUUGACTT against Zcrb1,0.734
4,CGUCAUGCAUUUUUCUAAATT against Trim24,0.489
5,GGCACAAGCAGGAGAUAAATT against Serpinb2,2.05 (active)
6,GGAAUAAAGUGUUGUGUCATT against Wfdc15b,-0.118
7,GCCACCAUUAAAAGACUGATT against Gdnf,0.737
8,CGUUGAACUAGCAGUGGACTT against Arel1,0.304
9,GGAAAAAGCCUAACUAUGATT against Ccnl1,-0.7
10,GGCAAAAUAGAGAAAUACATT against Lima1,2.37 (active)
11,GGUCCAAGCCUUUUCUAGATT against Glmp,0.305
12,GGAAAAUGUUUUACCAAUGTT against Rspry1,-0.102
13,GGAUAACCGCCAAUAAAAATT against Msantd3,0.255
14,GCGUAUUCAGCUGGGAUAGTT against Marveld2,-2.42 (active)
15,GGAGAAGUACAACGCAGCGTT against Wnt7b,-0.273
16,GUAUUGUCAUCAUCAUUUCTT against Olfr910,0.115
17,GGAGGAAGAAGAGAUACCUTT against Foxh1,-0.96
18,GGAGAGGAAUCAAGUGGUGTT against Lig1,-1.04
19,GCGGAAAAAUUACUUUCUUTT against Tas2r107,-2
20,GGAGAAAUUCUAUGGUAUUTT against 5031434C07Rik,2.18 (active)
21,GGGACUUCCUUAUUGGAACTT against A830019P07Rik,1.23
22,CGAUCCCUGUCUGUUGGAUTT against Spint4,0.944

row,Sequence,z-score
1,GCAUGAUCUCAGGUGUUUGTT against Timm13,-1.54
2,GGCCUAAGCAAGUUGCGCATT against Fbxl8,1.5
3,GGGAUCAAUGGCUACCUGUTT against Slc7a10,-0.0112
4,GGUGUCUGCGUGAAGAUCATT against Cacng8,2.81 (active)
5,GGAGGAGUCUUGAAUCCAGTT against Yod1,-0.122
6,GGUUAUGAGGCUUAAUAAATT against Atxn7l1,0.965
7,GGAAUGUUACCCUUCAACUTT against Slc25a13,-0.0366
8,GGUGAGCACUAAAUGCAGATT against Cldn16,0.892
9,GCUUGACGCGAACUUACCATT against Endog,2.35 (active)
10,GGUCAAAGGUGAAGAGAAATT against Chgb,1.43
11,GCUAUCAAAGCUAAUACAUTT against Mrps9,3.41 (active)
12,GGAAAACAAGACUUCAAUCTT against Gypa,0.369
13,GGGUAAAAGGCUUUUUUGUTT against St8sia6,-0.699
14,GGUACUUCACAAUGGACAGTT against Zcchc9,0.951
15,GGAUGAAAUUGUGUUAUCUTT against Snrk,-0.371
16,GGAGCUCCUGAACAGGAUCTT against Gpr26,2.13 (active)
17,GCUCAUUCUUACCAAUCUCTT against Vsig2,-2.25 (active)
18,CGUGGUAGACACUGUGGUATT against Plin1,1.61
19,GGAUCCAGAUACUCCCAAGTT against Camp,-1.08
20,GGUUCAGAUGUCUGAUAAATT against Mrm3,1.43
